# High-throughput results as filed in PubChem BioAssay.
# Vaccinia Venus: inhibitors of vaccinia virus (Venus reporter). Vaccinia virus Venus reporter expression, fluorescence. Potency, µM (top dose mostly 36.5 µM), for inactives: at the highest dose activity change, negative = inhibition, usual class: inhibitors. actives 0.46% (n = 330,000); calls by dose curve; tested in A549 cells; note: nearly all actives have a fitted effect of over 30% in size
# VACV mCherry inh: vaccinia inhibition (mCherry reporter). AID 720579. actives 0.63% (n = 310,000). Potency, µM (series often up to 36.5 µM), inactives show at the highest dose activity change, negative = inhibition, most hits filed as inhibitors. Vaccinia virus mCherry reporter infection, fluorescence; calls by dose curve; tested in A549 cells; note: nearly all actives have a fitted effect of over 35% in size
# FMDV antiviral: blocks foot and mouth disease virus; Potency, µM (top dose mostly 57.9 µM), for the others: at the top dose activity change, negative = inhibition, actives largely listed as inhibitors; actives 1.2% (n = 410,000); FMDV antiviral cell-based qHTS; calls by dose curve; tested in HEK293T cells; note: read-out not given here; nearly all actives have a fitted effect of over 45% in size
# HCV inh: inhibitors of hepatitis C virus infection. Potency, µM (series often up to 41.8 µM), inactives show at the highest dose activity change, negative = inhibition, usual class: inhibitors. actives 3.4% (n = 340,000). Huh7.5.1 HCVcc-Cre infection, luciferase reporter, 44 h; active = well fitted inhibition curve with a large enough effect; inconclusive = small, poorly fitted or top-dose-only effect, or another doubt; inactive = no such curve, though single readings can be large or run the other way
#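 Compounds are dispensed onto cells plated 4 h earlier at 1,000 per well, with HCVcc-Cre virus (about 0.5 moi) added next. Following 44 h of culture, luminescent signal is measured for 15 sec after 15 min with substrate at room temperature.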
# MARV entry inh: blocks Marburg virus binding to or entry into cells | Marburg virus pseudotyped entry inhibition, cell reporter | Potency, µM (top dose mostly 37.8 µM), for the others: at the top dose activity change, negative = inhibition, hits mostly inhibitors | actives 1.8% (n = 300,000) | AID 540276; calls by dose curve; tested in HEK293 cells
# Lassa entry inh: Lassa virus entry inhibition | Lassa virus pseudotype entry inhibition, cell reporter | AID 540256 | Potency, µM (doses to about 37.9 µM), inactives show at the top dose activity change, negative = inhibition, actives largely listed as inhibitors | actives 1.2% (n = 300,000); calls by dose curve; tested in HEK293 cells; note: nearly all actives have a fitted effect of over 50% in size
# * hit, by the source's call; i = inactive; ? = inconclusive; / = no result given; [ ] = dose if it differs, or a comment. Sampled rows, rich in hits. Any-hit rate of the full collection: about 5.3%. % is set by controls: 0 for no effect and ±100 for the full control effect; potency is the fitted concentration of half-maximal effect.
SMILES,Vaccinia Venus,VACV mCherry inh,FMDV antiviral,HCV inh,MARV entry inh,Lassa entry inh
Cc1c(C(=O)NCCc2ccccc2)oc2ccc(S(=O)(=O)N3CCC4(CC3)OCCO4)cc12,-13.1%,-10.7%,?,11.2µM*,?,23.1µM*
COc1cc2[nH]c(=O)n(CCCC(=O)NCc3ccc(Cl)cc3)c(=O)c2cc1OC,1.5%,-17.2%,4.7%,/,-3.4%[46.1 µM],-1.7%[46.1 µM]
COc1cccc(CC(=O)OC(C)C(=O)Nc2ccc(Cl)cn2)c1 (centres undefined),4.2%,i,-10.9%,-8.5%,-10.7%,5.5%[46.1 µM]
Oc1ccc(CN2CCc3ccccc3C2)c2cccnc12,/,/,-29.4%,3.98µM*,3.26µM*,2.59µM*
CC1CCCCN1CCn1c(=S)[nH]c2ncccc2c1=O (centres undefined),/,/,-7.2%,8.4%,4.9%,-0.9%
Cc1ncc2c(c1CNC(=O)c1ccccc1F)CCN(C(=O)c1ccccc1-n1cccn1)C2,-2.7%,-13.4%,-14.2%,/,/,/
O=C1c2ccccc2C(=O)N1c1ccc(S(=O)(=O)N2CCOCC2)cc1,-8.6%,1.3%,/,/,/,/
CCOCc1c(C(=O)N2CCN(CCOc3ccc(Cl)cc3)CC2)oc2ccccc12,-6.8%,-21.5%,?,5.62µM*,?,?
C[C@@H]1O[C@@H](O[C@@H]2C=C3CC[C@@H]4[C@@H](CC[C@]5(C)[C@H](c6ccc(=O)oc6)CC[C@@]45O)[C@@]3(C)CC2)[C@H](O)[C@H](O)[C@H]1O,6.31µM*,10µM*,/,/,/,/
C/C(=N\NC(=S)NCCc1ccccc1)c1ccc(C)cc1,-12.5%,-12.8%,-9.0%,-7.6%,16.4µM*,?
COc1cccc(/C=N/Nc2nc3ccccc3n3cnnc23)c1O,?,4.47µM*,4.6%,?,8.91µM*,?
COc1ccccc1CNC(=O)c1cc2c(C)nn(Cc3ccc(F)cc3)c2s1,-28.2%,/,-19.6%,7.08µM*,?,-27.4%
N#Cc1c(NC(=O)CSc2nc(N)cc(=O)[nH]2)sc2c1CCCC2,-28.0%,-15.4%,?,-21.3%,10µM*,?
O=C(Nc1ccc(Oc2ccc(NC(=O)c3ccco3)c(NC(=O)c3ccco3)c2)cc1)c1ccco1,-10.1%,-8.8%,/,25.1µM*,?,9.1%
COc1cccc(CNC(=O)C2CCCN(c3nn4cc(-c5ccc(C)cc5)nc4s3)C2)c1 (centres undefined),-14.5%,-13.6%,-5.0%,/,/,10.6%[46.1 µM]
CCCCn1c(/N=C/c2ccccc2NS(=O)(=O)c2ccc(C)cc2)nc2ccccc21,-18.4%,-8.4%,-14.8%,17.8%,?,?
COc1ccc(C(=O)Nc2nnc(SCC(=O)NC3CC3)s2)cc1,-8.0%,i,5.9%,5.7%,10µM*,?
O=C(Nc1ccc(-c2nc3ccccc3s2)cc1)C1=COCCO1,-2.3%,i,10µM*,5.6%,0.794µM*,2µM*
COc1ccc(C(=O)Nc2nnc(SCC(=O)Nc3ccc(NC(C)=O)cc3)s2)c(OC)c1,/,/,30.2%,-12.1%,/,/
COCc1[nH]nc2c1[C@@H](c1cccc(OC)c1)C(C#N)=C(N)O2,/,/,/,/,-2.7%,/
COc1ccc(C(C)=O)cc1COC(=O)c1cccnc1Cl,-5.5%,-6.4%,-8.4%,11.2µM*,17.9%[46.1 µM],2.3%
Cc1ccc(S(=O)(=O)NCC(=O)NCC(=O)N(C)Cc2ccc3ccccc3c2)cc1C,-25.6%,-18.4%,?,10µM*,?,-22.1%
CCN(CC)C(=O)[C@H]1C[C@H](CC(=O)NCc2cccc(C(F)(F)F)c2)C(=O)N2CCc3c([nH]c4cc(-c5ccco5)ccc34)[C@]12C,11.2µM*,11.2µM*,?,?,/,/
CC(C)CC(=O)/C(=C\c1ccc(Cl)cc1Cl)n1cncn1,12.6µM*,?,7.94µM*,?,?,0.581µM*
Cc1ccc(C(=O)Nc2ccc3oc(-c4cc(Br)ccc4Cl)nc3c2)cc1,-22.0%,-24.8%,-3.5%,/,/,6.3%[46.1 µM]
SMILES,Vaccinia Venus,VACV mCherry inh,FMDV antiviral,HCV inh,MARV entry inh,Lassa entry inh
N#CC1=C(N)OC2=C(C(=O)CC(c3ccccc3)C2)C1c1ccc2c(c1)OCO2 (centres undefined),-9.1%,-29.6%,?,2.0%,-3.6%,13µM*
CC1(C)CN(CCc2ccccc2)C(=O)[C@@H]1CC(=O)Nc1ccccc1,/,/,/,/,/,-4.2%[46.1 µM]
COc1ccc(-c2csc(NC(=O)Cc3cc(OC)c(OC)c(OC)c3)n2)cc1OC,-24.7%,-23.1%,14.1µM*,?,?,/
CCN(CC)S(=O)(=O)c1ccc(N/N=C(\C)c2ccc3c(c2)OCO3)c([N+](=O)[O-])c1,-6.6%,-13.9%,-24.5%,?,32.7%,2.3%
Cc1ccc(C(=O)Nc2ccc(C(=O)NCC3CCCO3)cc2)cc1 (centres undefined),/,/,5.1%,-14.2%,/,/
Cc1ccc(CCNC(=O)Cn2nc(C)c3c(C)n(-c4ccc(C)cc4)nc3c2=O)cc1,?,?,?,/,/,-20.3%[46.1 µM]
COc1ccc(C2=NN(CN3C(=O)C(=O)c4ccccc43)C(c3ccc(C)cc3)C2)cc1 (centres undefined),/,/,26.7%,-22.7%,-9.3%,-8.6%
CCN1/C(=C/C=C/C2=[N+](CC)c3ccccc3C2(C)C)C(C)(C)c2ccccc21,/,i,3.55µM*,/,/,/
O=c1[nH]c2ccc(NCc3ccccc3F)cc2[nH]1,-10.0%,-2.7%,0.1%,/,-25.1%[46.1 µM],20.1%[46.1 µM]
Cn1c(=NC(=O)c2ccc(F)cc2)sc2cc(Br)ccc21,-2.1%,i,36.8%,/,/,?
C[C@@H]1O[C@@H](O[C@@H]2C(=O)c3c(O)cc(O)cc3O[C@H]2c2ccc(O)c(O)c2)[C@H](O)[C@H](O)[C@H]1O,3.1%,-11.8%,-12.5%,4.9%,/,/
COc1cc(CN2CCOc3ccc(CN4CCC(Oc5cccnc5)CC4)cc3C2)ccc1F,-10.3%,-16.8%,?,/,/,/
Cc1ccc(NC(=O)CSc2nc3ccccc3c(=O)n2CCCC(=O)N2CCCC2)cc1,/,/,-16.5%,?,8.2µM*,?
CSc1nnc(-c2cc3c(s2)-c2ccccc2CC3)o1,-13.4%,/,-0.4%,2.51µM*,0.0%,-22.5%
CN(C)CC/C=C1\c2ccccc2Sc2ccc(Cl)cc21,?,?,-22.6%,?,?,?
CCOC(=O)N1CCN(C(=O)CSCC(=O)Nc2nc(-c3ccc(OC)cc3)cs2)CC1,/,/,?,?,?,-18.5%
CSc1ncc(CN2CCCCC2C(=O)Nc2ccc(Oc3ccccc3)nc2)cn1 (centres undefined),-11.8%,-14.1%,-15.8%,?,5.62µM*,-5.0%
CCN(CC(=O)NC(C)(C)C)C(=O)c1ccccc1SCC(=O)NC1CCCCCCC1,-16.1%,-6.0%,-19.9%,/,-12.7%,-0.2%
